Experimental data: the antibiotic and cytotoxicity screens of Wong et al. (2023)
In all, about 39,000 compounds went through this assay and about 3,300 (8.5%) were called active. What follows is part of a selection rich in actives, with near analogues and random picks from the rest.

tested on: HepG2; test: cytotoxicity call (relative viability < 0.9); details: 10 µM

Compound | cytotoxicity call
C[C@@H]1CCCCO[C@H](CN(C)S(=O)(=O)c2ccccc2)[C@H](C)CN([C@@H](C)CO)C(=O)c2cc(NS(=O)(=O)c3cn(C)cn3)ccc2O1 | inactive
Cc1ccc2nc(-c3ccc(NC(=O)C4CCC4)cc3)sc2c1 | inactive
C[C@@H]1CN([C@@H](C)CO)C(=O)c2cccc(NC(=O)CCCCCC(=O)Nc3ccccc3N)c2O[C@@H]1CN(C)Cc1ccccc1 | inactive
C[C@@H]1CCCCO[C@@H](CN(C)S(C)(=O)=O)[C@@H](C)CN([C@@H](C)CO)C(=O)c2cc(N(C)C)ccc2O1 | inactive
C[C@H]1CN([C@@H](C)CO)C(=O)Cc2cc(NC(=O)Cc3cn(C)c4ccccc34)ccc2O[C@@H]1CN(C)Cc1ccc(C(=O)Nc2ccccc2N)cc1 | inactive
C[C@H](CO)N1C[C@H](C)[C@@H](CN(C)C(=O)Nc2ccc3c(c2)OCO3)Oc2cc(C#Cc3cccnc3)ccc2S1(=O)=O | inactive
O=C(C[C@H]1CC[C@@H]2[C@H](COC[C@H](O)CN2S(=O)(=O)c2ccc(Cl)cc2)O1)N[C@@H]1CCN(Cc2ccccc2)C1 | inactive
O=C(NCCCN1CCOCC1)c1ccc(Cl)cc1 | inactive
C[C@H]1CN([C@@H](C)CO)C(=O)c2cc(NC(=O)NC3CCCCC3)ccc2O[C@@H]1CN(C)S(=O)(=O)c1cn(C)cn1 | inactive
COc1ccc2c3c([nH]c2c1)[C@H](CO)N(C[C@]13CN(CC2CCCCC2)C1)C(=O)Nc1cccc(c1)F | active
O=C([C@H]1CCCCN1)N1CCCC1 | inactive
CC(C)NC(=O)N(C)C[C@@H]1Oc2ccc(NS(=O)(=O)c3ccc(Cl)cc3)cc2C(=O)N([C@@H](C)CO)C[C@H]1C | inactive
CC(C)C[C@@H](N)C(=O)N[C@H]1C(=O)N[C@@H](CC(N)=O)C(=O)N[C@H]2C(=O)N[C@H]3C(=O)N[C@H](C(=O)N[C@H](C(=O)O)c4cc(O)cc(O)c4-c4cc3ccc4O)[C@H](O)c3ccc(c(Cl)c3)Oc3cc2cc(c3O[C@@H]2O[C@H](CO)[C@@H](O)[C@H](O)[C@H]2O[C@H]2C[C@](C)(N)[C@H](O)[C@H](C)O2)Oc2ccc(cc2Cl)[C@H]1O | inactive
C[C@H](O)C#Cc1ccc2c(c1)O[C@@H](CN(C)C(=O)c1ccncc1)[C@@H](C)CN([C@H](C)CO)S2(=O)=O | inactive
Cc1ccc(S(=O)(=O)Nc2ccc3c(c2)C(=O)N([C@@H](C)CO)C[C@@H](C)[C@@H](CN(C)C(=O)CCC(F)(F)F)OCCCC[C@@H](C)O3)cc1 | inactive
C[C@H](CO)N1C[C@H](C)[C@H](CN(C)Cc2ccc(Oc3ccccc3)cc2)Oc2ccc(NC(=O)C3CCCCC3)cc2CC1=O | active
O=C(C[C@@H]1C=C[C@@H](NS(=O)(=O)c2ccc(F)cc2)[C@@H](CO)O1)NCCN1CCCCC1 | inactive
O=C(Nc1cccc2cccnc12)[C@@H]1[C@H](c2cccc(Br)c2)CC(=O)N1C(=O)OCc1ccccc1 | inactive
CCS(=O)(=O)NCC[C@@H]1CC[C@@H](NC(=O)Cc2ccccn2)[C@@H](CO)O1 | inactive
CC1(C)CC[C@]2(C(=O)O[C@@H]3O[C@H](CO)[C@@H](O)[C@H](O)[C@H]3O)CC[C@]3(C)C(=CC[C@H]4[C@@]5(C)CC[C@@H](O[C@@H]6O[C@H](C(=O)O)[C@@H](O[C@@H]7OC[C@@H](O)[C@H](O)[C@H]7O)[C@H](O[C@@H]7OC[C@](O)(CO)[C@H]7O)[C@H]6O)C(C)(C)[C@@H]5CC[C@]43C)[C@@H]2C1 | inactive
CC(C)NC(=O)N(C)C[C@@H]1Oc2ccc(NC(=O)Cn3cnnn3)cc2C(=O)N([C@H](C)CO)C[C@H]1C | inactive
C[C@@H]1CN([C@@H](C)CO)C(=O)Cc2cc(NC(=O)Nc3ccc(C(F)(F)F)cc3)ccc2O[C@@H]1CN(C)CC1CCCCC1 | active

Compound | cytotoxicity call
C[C@@H]1CCCCO[C@@H](CN(C)C(=O)NC2CCCCC2)[C@H](C)CN([C@@H](C)CO)C(=O)c2cc(NC(=O)NC3CCCCC3)ccc2O1 | inactive
C[C@@H]1CN([C@H](C)CO)C(=O)c2c(c3ccccc3n2C)-c2ccccc2CO[C@@H]1CN(C)Cc1ccc(-c2ccccc2)cc1 | inactive
C[C@@H]1CN([C@H](C)CO)C(=O)c2cccc(NC(=O)c3ccc(-c4nccs4)cc3)c2O[C@H]1CN(C)C(=O)Nc1ccc2c(c1)OCO2 | inactive
Cc1ccc(S(=O)(=O)N(C)C[C@@H]2OCCCC[C@@H](C)Oc3ccc(NC(=O)Cc4ccccc4)cc3C(=O)N([C@H](C)CO)C[C@@H]2C)cc1 | inactive
COc1cc(C2c3cc4c(cc3C(OC3OC5COC(c6cccs6)OC5C(O)C3O)C3COC(=O)C23)OCO4)cc(OC)c1O (stereo not given) | active
C[C@@H]1CN([C@@H](C)CO)C(=O)c2cc(NS(=O)(=O)c3ccccc3)ccc2O[C@@H]1CN(C)Cc1ccc(Oc2ccccc2)cc1 | active
C[C@H]1CCCCO[C@H](CN(C)C(=O)C2CCCCC2)[C@@H](C)CN([C@@H](C)CO)C(=O)c2cc(NC(=O)c3ccncc3)ccc2O1 | inactive
C[C@@H]1CCCCO[C@@H](CN(C)C(=O)CCCN(C)C)[C@@H](C)CN([C@@H](C)CO)C(=O)c2cc(NC(=O)Nc3ccc(C(F)(F)F)cc3)ccc2O1 | inactive
O=C(O)C=Cc1ccc(O)c(O)c1 | inactive
COc1cc2c(=O)c(-c3ccc4c(c3)OCO4)coc2c2c1OC(C)(C)C=C2 | active
Cc1ccc(S(=O)(=O)Nc2ccc3c(c2)C(=O)N([C@H](C)CO)C[C@H](C)[C@@H](CN(C)C(=O)c2ccccc2)OCCCC[C@H](C)O3)cc1 | inactive
C[C@H](CO)N1C[C@H](C)[C@@H](CN(C)CC2CCCCC2)Oc2ccc(NC(=O)Nc3cccc4ccccc34)cc2C1=O | inactive
C[C@H](CO)N1C[C@H](C)[C@@H](CN(C)C(=O)Nc2ccc(C(F)(F)F)cc2)OCCCC[C@H](C)Oc2ccc(NS(C)(=O)=O)cc2C1=O | inactive
C[C@@H]1CN([C@H](C)CO)C(=O)c2cc(NC(=O)Cc3ccccc3)ccc2O[C@@H](C)CCCCO[C@@H]1CN(C)C(=O)Nc1cccc2ccccc12 | inactive
Cc1cccc(C(=O)O)c1O | inactive
C[C@@H]1CN([C@H](C)CO)S(=O)(=O)c2ccc(-c3cncnc3)cc2O[C@H]1CN(C)C(=O)NC1CCCC1 | inactive
C(=N\c1ccccc1)/c1ccccc1 | inactive
C[C@H]1CN([C@@H](C)CO)C(=O)Cc2cc(NS(=O)(=O)c3cn(C)cn3)ccc2O[C@H]1CN(C)S(=O)(=O)c1ccc(F)cc1 | inactive
CO[C@H]1O[C@H](CO)[C@@H](OC(=O)Nc2ccc3c(c2)OCO3)[C@H](OC(=O)Nc2ccc3c(c2)OCO3)[C@@H]1OC(=O)Nc1ccc2c(c1)OCO2 | active
Cc1ccc(S(=O)(=O)Nc2ccc3c(c2)C(=O)N([C@H](C)CO)C[C@H](C)[C@@H](CN(C)Cc2ccc(C(F)(F)F)cc2)O3)cc1 | inactive
COc1ccc(CN(C)C[C@H]2Oc3ccc(NC(=O)Nc4cccc5ccccc45)cc3C(=O)N([C@H](C)CO)C[C@H]2C)cc1 | inactive
C[C@H](CO)N1C[C@H](C)[C@H](CN(C)S(C)(=O)=O)Oc2cc(-c3ccc(F)cc3)ccc2S1(=O)=O | inactive

Compound | cytotoxicity call
Cc1noc(C)c1NC(=O)Nc1ccc2c(c1)CC(=O)N([C@@H](C)CO)C[C@H](C)[C@@H](CN(C)S(C)(=O)=O)O2 | inactive
C[C@@H]1CCCCO[C@H](CN(C)C(=O)Nc2cccc3ccccc23)[C@H](C)CN([C@H](C)CO)C(=O)c2cc(NS(=O)(=O)c3ccccc3)ccc2O1 | active
COc1ccc(C[C@H](N)C(=O)N[C@H]2[C@@H](O)[C@@H](n3cnc4c(N(C)C)ncnc43)O[C@@H]2CO)cc1 | active
C[C@@H]1CN([C@H](C)CO)C(=O)c2cc(NS(=O)(=O)c3cn(C)cn3)ccc2O[C@@H]1CN(C)S(C)(=O)=O | inactive
C[C@@H]1CCCCO[C@H](CN(C)C(=O)Nc2cccc3ccccc23)[C@H](C)CN([C@@H](C)CO)C(=O)c2cc(NC(=O)CCC(F)(F)F)ccc2O1 | inactive
Cc1nc[nH]c1CN(C)[C@H](C)C(=O)N(C)C | inactive
C[C@H](CO)N1C[C@H](C)[C@H](CN(C)C(=O)Nc2ccc(C(F)(F)F)cc2)OCCCC[C@H](C)Oc2ccc(NC(=O)Nc3ccccc3)cc2C1=O | inactive
CC(C)NC(=O)Nc1ccc2c(c1)CC(=O)N([C@@H](C)CO)C[C@H](C)[C@H](CN(C)Cc1ccc(Oc3ccccc3)cc1)O2 | inactive
COc1ccc(NC(=O)Nc2ccc3c(c2)C(=O)N([C@@H](C)CO)C[C@@H](C)[C@@H](CN(C)Cc2ccc(Cl)c(Cl)c2)OCCCC[C@@H](C)O3)cc1 | active
CC1(C)C[C@H](c2nc(-c3ccccc3)cs2)CCS1 | active
C[C@@H]1CN([C@@H](C)CO)C(=O)c2c(c3ccccc3n2C)-c2ccccc2CO[C@@H]1CN(C)C(=O)CCC(F)(F)F | inactive
COCC(=O)N(C)C[C@@H]1Oc2cc(C#C[C@@H](C)O)ccc2S(=O)(=O)N([C@H](C)CO)C[C@@H]1C | inactive
C[C@@H]1CN([C@@H](C)CO)C(=O)CCCn2nncc2CO[C@@H]1CN(C)S(=O)(=O)c1ccc(C#N)cc1 | inactive
NNC(=O)CCCCCC(=O)NO | inactive
Cc1cccc(CN(C)C[C@@H]2Oc3ncc(-c4cc5ccccc5o4)cc3C(=O)N([C@H](C)CO)C[C@@H]2C)c1 | active
C[C@H](CO)N1C[C@H](C)[C@@H](CN(C)Cc2ccncc2)Oc2ccc(NC(=O)Cn3cnnn3)cc2C1=O | inactive
C[C@H](CO)N1C[C@H](C)[C@@H](CN(C)Cc2ccncc2)OCCCC[C@H](C)Oc2ccc(NC(=O)Nc3ccc(C(F)(F)F)cc3)cc2C1=O | inactive
CC(=O)N(C)C[C@H]1Oc2ncc(C#C[C@@H](C)O)cc2C(=O)N([C@H](C)CO)C[C@H]1C | inactive
C[C@H](CO)N1C[C@H](C)[C@H](CN(C)C(=O)Nc2ccc(C(C)(C)C)cc2)OCc2cnnn2CCCC1=O | inactive
CCCNC(=O)N1C[C@H](O)COC[C@H]2O[C@@H](CC(=O)N3CCN(C)CC3)CC[C@@H]21 | inactive
